Assay outcomes: PubChem BioAssay, National Center for Advancing Translational Sciences (NCATS)
TDP-43 yeast inh: inhibitors of TDP-43 toxicity in yeast; Potency, µM (series often up to 46.1 µM), for the others: top-dose growth rescue (activation), hits mostly activators; hit rate 1.8% among 410,000; TDP-43 expressing yeast growth rescue, BacTiter-Glo, 24 h; note: % of control where 0% means no effect; nearly all actives have a fitted effect of over 50% in size
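Readout is BacTiter-Glo luminescence of cell growth, so inhibitors register as activators. TDP-43-expressing yeast at OD600=0.02 in galactose medium, after raffinose pregrowth to mid-log, were incubated with compound for 24 hr at 30 deg C.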
Abeta rescue: compounds reversing amyloid beta toxicity in yeast | Potency, µM (doses to about 46.1 µM), usual class: activators | hit rate 0.063% among 410,000 | yeast expressing A-beta42, growth rescue, OD600, 48 h; response scale: 0% DMSO, 100% iron-clioquinol control; note: nearly all actives have a fitted effect of over 55% in size
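Growth rescue measured by 600 nm absorbance after 48 h yeast culture at 30 C with compound. Values normalized between DMSO and an equimolar ferric chloride plus clioquinol control.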
FUS suppressor: suppressors of FUS proteinopathy in yeast. S. cerevisiae FUS-expressing, growth rescue, OD600, 24 h. Potency, µM (series often up to 76.6 µM), actives largely listed as activators. hit rate 0.24% among 390,000. AID 1347120;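 note: plate controls were DMSO vehicle for no effect and reference control for full effect; nearly all actives have a fitted effect of over 55% in size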
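Steps: raffinose overnight preculture; dilution to OD 0.005 in 2% galactose minimal medium; compound addition (concentration series); 24hr at 30C, 99% humidity; absorbance read at 600 nm.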
aSyn yeast inh: inhibitors of alpha-synuclein toxicity in yeast; Yeast expressing alpha-synuclein, growth rescue, BacTiter-Glo, 24 h; hit rate 0.14% among 370,000; Potency, µM (highest dose often 46.1 µM), for the others: at the highest dose growth rescue (activation), most hits filed as activators; note: % of control where 0% means no effect; nearly all actives have a fitted effect of over 65% in size
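Screening used galactose-induced yeast with toxic alpha-synuclein levels, exposed to compound for 24 hr at 30 deg C. Cell growth, read with BacTiter-Glo luminescence, gave the measured signal.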
* = called active by the depositor. Rows were chosen to be rich in hits. Some 2.1% of all compounds tested hit in one or more screens of this group. Calls come from the whole dose curve; as a rule, active = well fitted curve in the direction sought with a large enough effect; inconclusive = small, poorly fitted or top-dose-only effect, or another doubt; inactive = no such curve, though single readings can be large; an effect the other way counts as inactive or inconclusive. Potency is the fitted concentration of half-maximal effect.

Screening COc1ccc(NC(=O)c2nc(SC)ncc2Cl)cc1 returned TDP-43 yeast inh 20µM*, Abeta rescue inactive, FUS suppressor inactive and aSyn yeast inh 0.9%.
CN(/N=C/c1cc(Br)cc(Br)c1O)c1cccc(C(F)(F)F)n1 was read as TDP-43 yeast inh inconclusive, Abeta rescue inactive, FUS suppressor inactive and aSyn yeast inh 8.91µM*.
Screening O=C(Nc1c(-c2ccc(C(F)(F)F)cc2)nc2ncccn12)c1ccc(F)cc1 returned FUS suppressor inactive.
CC1CCc2nc(NC(=O)C3COc4ccccc4O3)sc2C1 (configuration not stated) was read as TDP-43 yeast inh 35.5µM*, Abeta rescue inconclusive, FUS suppressor inactive and aSyn yeast inh -1.4%.
Screening Cc1ccc2nc(-c3ccc(C#N)cc3)c(Cc3cccc(Cl)c3)n2c1 returned TDP-43 yeast inh 35.5µM*, Abeta rescue inactive, FUS suppressor inactive and aSyn yeast inh inconclusive.
`O=C(NC(=S)Nc1ccccc1N1CCCC1)c1cccs1` gave TDP-43 yeast inh inconclusive, Abeta rescue 11.2µM*, FUS suppressor inactive and aSyn yeast inh -0.2%.
For COc1ccc(C(O)c2nc(-c3cccs3)cs2)cc1 (configuration not stated) the results were TDP-43 yeast inh 15.8µM*, Abeta rescue inactive, FUS suppressor inactive and aSyn yeast inh 17.6%.
O=C(Nc1ccc(F)c(Cl)c1)c1cc(C2CCCCN2C(=O)C2CC2)on1 (configuration not stated) was read as TDP-43 yeast inh 10.4%, Abeta rescue inactive, FUS suppressor inactive and aSyn yeast inh -4.1%.
Screening CC(=O)c1ccc2c(c1)Cc1cc(C(C)=O)ccc1-2 returned TDP-43 yeast inh -4.7%, Abeta rescue inactive and aSyn yeast inh 0.2%.
`O=C(NC(=S)NC1CCCc2ccccc21)c1ccco1` (configuration not stated) gave TDP-43 yeast inh inconclusive, Abeta rescue 11.2µM*, FUS suppressor inactive and aSyn yeast inh -11.2%.
Screening CC(C)c1ccc(Nc2nc(N3CCOCC3)nc(N3CCOCC3)n2)cc1 returned TDP-43 yeast inh inconclusive, Abeta rescue inactive, FUS suppressor inactive and aSyn yeast inh 15.5%.
Screening O=C(Oc1cccc(NC(=O)c2ccccc2Cl)c1)c1ccc([N+](=O)[O-])cc1 returned TDP-43 yeast inh 12.6µM*, Abeta rescue inactive, FUS suppressor inactive and aSyn yeast inh 15.2%.
`COc1ccccc1C(=O)NC1(C(F)(F)F)C(=O)Nc2c1c(=O)[nH]c(=O)n2-c1ccccc1` (configuration not stated) gave TDP-43 yeast inh 10.2%, Abeta rescue inactive and FUS suppressor inactive.
For Fc1ccc(N2CCN(c3ncnc4c3nc3n4CCCCC3)CC2)cc1 the results were TDP-43 yeast inh 12.8%, Abeta rescue inactive and FUS suppressor inactive.
O=C(CSCC(=O)N1CCCc2ccccc21)Nc1nc(-c2ccccc2)cs1 was read as TDP-43 yeast inh 11.2µM*, Abeta rescue inactive, FUS suppressor inconclusive and aSyn yeast inh -17.1%.
`CCOC(=O)c1ccc(NCCOC)c([N+](=O)[O-])c1` gave TDP-43 yeast inh inconclusive, Abeta rescue inactive, FUS suppressor inactive and aSyn yeast inh -1.5%.
`CCc1nnc(NC(=O)CSc2nccn2Cc2ccc(Cl)cc2)s1` gave TDP-43 yeast inh 10.6%, Abeta rescue inactive and FUS suppressor inactive.
Screening N#CC(C#N)=C1C(=O)N(CCN2CCOCC2)c2ccccc21 returned TDP-43 yeast inh -9.7%, Abeta rescue inactive, FUS suppressor inactive and aSyn yeast inh 4.4%.
For Cc1cc(F)ccc1S(=O)(=O)Nc1ccccc1C(=O)N1CCCC1 the results were TDP-43 yeast inh 15.5%, Abeta rescue inactive, FUS suppressor inactive and aSyn yeast inh 4.47µM*.
`O=C(NCc1ccc(F)cc1)c1cc(C2CCCN(C(=O)CCCc3ccccc3)C2)on1` (configuration not stated) gave TDP-43 yeast inh 17.8µM*, Abeta rescue inactive, FUS suppressor inconclusive and aSyn yeast inh 12.4%.
O=C(CC1N=C2c3ccccc3N=C(SCC(=O)Nc3ccccc3F)N2C1=O)NCc1ccc2c(c1)OCO2 (configuration not stated) was read as TDP-43 yeast inh -0.6%, Abeta rescue inactive and FUS suppressor inconclusive.
Screening Cc1ccc2c(c1)N(C(=O)CCC(=O)NCCCN(C)Cc1ccccc1)CCO2 returned TDP-43 yeast inh 4.4%, Abeta rescue inactive, FUS suppressor inactive and aSyn yeast inh -1.1%.
Screening Cc1c(Cl)cccc1NC(=S)NCCc1ccc(C(F)(F)F)cc1 returned TDP-43 yeast inh 14.1µM*, Abeta rescue inconclusive, FUS suppressor inactive and aSyn yeast inh -1.2%.
Screening Cc1cc(S(=O)(=O)Nc2c(NC3CCCCC3)c3ccccc3oc2=O)ccc1F returned TDP-43 yeast inh 6.3%, FUS suppressor inactive and aSyn yeast inh 6.8%.
`O=C(c1cccn1-c1nnc(N2CCCCC2)s1)N1CCN(c2ccc(Cl)cc2)CC1` gave TDP-43 yeast inh -10.8%, Abeta rescue inactive and FUS suppressor inconclusive.
For Clc1ccc(OCCSc2ncccn2)c2ccccc12 the results were TDP-43 yeast inh inconclusive, Abeta rescue inactive and FUS suppressor inactive.
`CC[C@@H]1Cc2[nH][nH]c(=O)c2[C@@H](c2ccc(Cl)cc2)O1` gave TDP-43 yeast inh 15.8µM*, Abeta rescue inactive, FUS suppressor inactive and aSyn yeast inh 2.4%.
For CCC1=Nc2cc(C(=O)O)ccc2Sc2ccccc21 the results were TDP-43 yeast inh 20µM*, Abeta rescue inactive, FUS suppressor inactive and aSyn yeast inh 11.0%.
Cc1nnc(NC(=O)c2ccc3ccccc3c2)o1 was read as TDP-43 yeast inh inconclusive, Abeta rescue 15.8µM*, FUS suppressor inactive and aSyn yeast inh inconclusive.
COc1cc2cc(CCCOC(=O)c3ccc(Br)cc3)oc(=O)c2cc1OC was read as TDP-43 yeast inh 12.8%, Abeta rescue inactive, FUS suppressor inactive and aSyn yeast inh -5.4%.
Screening COc1ccc(C(=O)OC2=C(C(=O)c3ccccc3)N(C)S(=O)(=O)c3ccccc32)cc1OC returned TDP-43 yeast inh 1.7%, Abeta rescue inactive and FUS suppressor inactive.
Screening CC1=C(C(=O)Nc2ccc(F)cc2F)C2(CCCCCC2)OC1=O returned TDP-43 yeast inh 29.7%, Abeta rescue inactive and FUS suppressor inactive.
CC(=O)Nc1cc(O)c2nonc2c1O was read as aSyn yeast inh -41.5%.
Screening COc1ccc(Nc2cc(C)nc(-n3nc(C)cc3C)n2)cc1Cl returned TDP-43 yeast inh inconclusive, Abeta rescue inactive and FUS suppressor inactive.
Cc1ccc2onc(CC(=O)N3CCN(c4cccc(Cl)c4)CC3)c2c1 was read as TDP-43 yeast inh 20µM*, Abeta rescue inactive and FUS suppressor inconclusive.
For COCOCCn1cc(CN2CCS(=O)(=O)N(Cc3ccc(-c4ccc(Cl)c(Cl)c4)cc3)C(C(C)C)C2=O)nn1 (configuration not stated) the results were TDP-43 yeast inh 35.5µM*, Abeta rescue inactive, FUS suppressor inconclusive and aSyn yeast inh inconclusive.
For Cc1nn(-c2ccccc2)c2c1N(CCCC(=O)NCc1ccc(Cl)cc1)C(=O)CS2 the results were TDP-43 yeast inh 20µM*, Abeta rescue inactive and FUS suppressor inconclusive.
